Assay outcomes from PubChem BioAssay.
VACV Venus inh: vaccinia inhibition (Venus reporter). Vaccinia virus Venus reporter expression, fluorescence. Potency, µM (series often up to 36.5 µM), inactives show at the top dose activity change, negative = inhibition, hits mostly inhibitors. 0.46% of 330,000 active. AID 720580; calls by dose curve; tested in A549 cells; also: nearly all actives have a fitted effect of over 30% in size
Lassa entry inh: inhibitors of Lassa virus binding or cell entry. Lassa virus pseudotype entry inhibition, cell reporter. Potency, µM (top dose mostly 37.9 µM), inactives show at the top dose activity change, negative = inhibition, actives largely listed as inhibitors. 1.2% of 300,000 active. AID 540256; calls by dose curve; tested in HEK293 cells; also: nearly all actives have a fitted effect of over 50% in size
Marburg entry inh: Marburg virus entry inhibition; Marburg virus pseudotyped entry inhibition, cell reporter; Potency, µM (series often up to 37.8 µM), inactives show top-dose activity change, negative = inhibition, most hits filed as inhibitors; 1.8% of 300,000 active; AID 540276; calls by dose curve; tested in HEK293 cells
Vaccinia mCherry: vaccinia inhibition (mCherry reporter); Potency, µM (series often up to 36.5 µM), inactives show top-dose activity change, negative = inhibition, usual class: inhibitors; 0.63% of 310,000 active; Vaccinia virus mCherry reporter infection, fluorescence; calls by dose curve; tested in A549 cells; also: nearly all actives have a fitted effect of over 35% in size
HCV inhibitor: HCV inhibition; AID 651820; 3.4% of 340,000 active; Huh7.5.1 HCVcc-Cre infection, luciferase reporter, 44 h; Potency, µM (top dose mostly 41.8 µM), without a hit: top-dose activity change, negative = inhibition, usual class: inhibitors; active = well fitted inhibition curve with a large enough effect; inconclusive = small, poorly fitted or top-dose-only effect, or another doubt; inactive = no such curve, though single readings can be large or run the other way
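Infectious HCV cell culture screen: compound-treated cells (1,000/well, pre-plated 4 h) are infected with HCVcc-Cre at roughly 0.5 moi and grown 44 h. Infection is quantified by luciferase signal after 15 min substrate incubation at room temperature.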
FMDV inh: foot and mouth disease virus antiviral activity; AID 1159524; FMDV antiviral cell-based qHTS; Potency, µM (top dose mostly 57.9 µM), for inactives: at the highest dose activity change, negative = inhibition, hits mostly inhibitors; 1.2% of 410,000 active; calls by dose curve; tested in HEK293T cells; also: read-out not given here; nearly all actives have a fitted effect of over 45% in size
* marks the source's active call; other numbers are inactive results; i = inactive; u = inconclusive; x = no result shown; [ ] = dose if it differs, or a comment. Only some compounds are listed: those with a hit (about 5.3% of all), similar ones and a draw of the others. % is scaled to controls: 0 for no effect and ±100 for the full control effect; potency is read from the fitted curve at half-maximal effect.

SMILES	VACV Venus inh	Lassa entry inh	Marburg entry inh	Vaccinia mCherry	HCV inhibitor	FMDV inh
CN(C)c1nc(N)nc(-c2cccnc2)n1	-2%	14%	22%[46.1 µM]	x	-6%	-14%
O=C(CN1C(=O)NC2(CCCC2)C1=O)Nc1nc(-c2ccc(F)c(F)c2)cs1	x	x	x	x	4µM*	u
CN(C)c1nc(-c2ccccc2)nc(-c2ccc(Cl)cc2)c1C#N	6%	18%	0%	x	14%	-17%
COc1ccc(Cc2noc(CN3CCN(Cc4cccc(Cl)c4)CC3)n2)cc1OC	-15%	u	u	-8%	u	u
O=C(c1ccc(O)cc1)c1ccc(O)cc1O	1%	u	u	4%	4%	23%
Cn1c(SCc2ccc(F)cc2)nc2ccc(C(=O)NCc3ccc(F)cc3)cc21	-22%	x	u	-16%	x	u
Oc1cccc2c(CC(O)c3c[nH]c4ccccc34)ccnc12 (centres undefined)	u	x	x	i	x	x
CN(Cc1cccs1)c1ncnc2sccc12	x	-23%	-37%	x	11µM*	u
CCN(CC)c1ccc(-c2nnc(SCC(=O)N(CCOC)c3c(N)n(CC(C)C)c(=O)[nH]c3=O)o2)cc1	u	-8%[46.1 µM]	u	8.9µM*	-18%	7%
CCCOc1ccc(C(=O)N/N=C/c2c[nH]c3ccc(Br)cc23)cc1	-16%	u	-15%[46.1 µM]	-25%	13µM*	-11%
COc1cccc(CN2CCCC(C(=O)c3ccc4c(c3)OCO4)C2)c1OC (centres undefined)	-9%	-14%[46.1 µM]	11µM*	-22%	-21%	-13%
O=C(Nc1ccc2c(c1)CCC2)c1cccc(S(=O)(=O)N2CCN(c3ccccc3)CC2)c1	x	-2%	u	x	0.56µM*	-6%
O=C(NCCN1CCOCC1)c1cc(-c2ccccc2)nc2ccccc12	-1%	x	x	i	x	-23%
Cc1ccc2c(C)c3ccc4ccccc4c3c[n+]2c1	-21%	-27%	u	-10%	13µM*	u
CC1Cc2ccccc2N1C(=O)CSc1nc2cc3c(cc2cc1C#N)OCO3 (centres undefined)	4%	-11%	7%	-9%	u	-7%
CSc1ccc(CCNC(=O)C2CCCN(S(=O)(=O)N(C)c3ccc(F)cc3)C2)cc1 (centres undefined)	-22%	-18%[46.1 µM]	x	-7%	x	35µM*
CCn1c(Sc2ccc([N+](=O)[O-])cn2)nnc1-c1ccco1	u	u	u	13µM*	u	u
CC1=CC(=O)C=C(C)C1=NOS(=O)(=O)c1ccccc1	-21%	10µM*	u	-26%	u	14µM*
COC(=O)c1ccc2c(=O)n(CCCN3CCOCC3)c(=S)[nH]c2c1	-5%	18%	8%	i	3%	x
N#Cc1nc(-c2ccccc2)cc(-c2ccccc2)n1	-22%	x	x	-20%	x	x
OCC1OC(n2cnc3c(=S)nc[nH]c32)CC1O (centres undefined)	-12%	-3%[46.1 µM]	-16%	i	11%	-9%
CCOC(=O)/C(=C\C=C1/Sc2ccccc2N1CC)C(C)=O	-24%	2.8µM*	u	u	u	5%
COCCN(C(=O)COC(=O)/C=C/c1ccc(C(F)(F)F)cc1)c1c(N)n(Cc2ccccc2)c(=O)[nH]c1=O	u	u	-29%	13µM*	-4%	-29%
Cc1ccc2c(C)c(C(=O)N3CCN(Cc4ccc5c(c4)OCO5)CC3)oc2c1C	-24%	1%[46.1 µM]	-4%[46.1 µM]	-29%	11µM*	8%
CN(C)c1ccc(C=Nc2cnc3ccccc3c2)cc1	-16%	x	x	-16%	x	x
SMILES	VACV Venus inh	Lassa entry inh	Marburg entry inh	Vaccinia mCherry	HCV inhibitor	FMDV inh
Cc1nc2c(nc1C)C(=O)c1ccccc1C2=O	4µM*	u	14µM*	3.5µM*	u	u
CC(=O)C1=C(O)C2(C)c3c(O)c(C)c(O)c(C(C)=O)c3OC2CC1=O (centres undefined)	u	x	x	u	x	10µM*
COC(=O)c1c(NC(=O)COc2ccc(C)cc2Br)sc2c1CCCC2	7%	25%[46.1 µM]	18%[46.1 µM]	-2%	x	-12%
CCOC(=O)C1=CCN(S(=O)(=O)c2ccccc2)C1c1ccccc1 (centres undefined)	-4%	x	x	i	x	-18%
Cc1ccc(C)c(N2CCN(S(=O)(=O)c3cn(C)c(C)n3)CC2)c1	-4%	7%[46.1 µM]	x	-14%	x	6%
CCOC(=O)N1CCC(NC(=O)c2ccc3c(c2)N(Cc2cc(C)ccc2C)C(=O)c2ccccc2S3(=O)=O)CC1	-6%	-22%[46.1 µM]	u	-13%	x	18%
Cc1cccc(C(=O)O/N=C(\N)c2ccccn2)c1	-1%	u	u	i	-19%	-55%
CCC1CN(Cc2ccc(COC)o2)Cc2cc(OC)ccc2O1 (centres undefined)	-3%	x	x	-6%	x	-7%
Clc1ccc(Cn2ncc3c(N4CCN(c5ccccc5)CC4)ncnc32)cc1	u	x	x	u	x	13µM*
COc1cc(C(=O)OCCCN2CCCN(CCCOC(=O)c3cc(OC)c(OC)c(OC)c3)CC2)cc(OC)c1OC	-9%	u	5.2µM*	-6%	8.9µM*	-15%
Cc1ccc(S(=O)(=O)CCSc2n[nH]c(=O)n2-c2ccccc2)cc1	2µM*	14%	-5%	2µM*	u	-25%
CCCOC(=O)c1ccc(Oc2c(-c3ccc(OC)cc3O)n[nH]c2C)cc1	u	11µM*	-16%	i[1.46 µM]	u	-1%
COc1ccc(CNC(=O)c2cccc(NC(=O)N3CCSc4ncccc43)c2)cc1	-12%	0%[46.1 µM]	x	-10%	x	u
Cn1c(=O)c(C#N)c(-c2ccc(F)cc2)c2cc(C(=O)c3cc(Cl)cc(Cl)c3O)cnc21	x	x	x	x	11µM*	u
CCOC(=O)c1c(NC(=O)COC(=O)c2ccccc2NC)sc(C(=O)N(C)C)c1C	-2%	u	u	i	13µM*	25µM*
COc1ccc(-c2cn3nc(SCC(=O)Nc4cc(C)cc(C)c4)ccc3n2)cc1	u	20%[46.1 µM]	x	-18%	x	41%
CCOc1cc(CNc2ccc3c(c2)OCCO3)cc(Br)c1OC	u	u	u	u	0.79µM*	25µM*
CCC(=O)NCc1cc(-c2nn(C)c(=O)c3ccccc23)ccc1C	x	17%	0%	x	-22%	-9%
CCc1ccc(-c2cc(C)no2)cc1S(=O)(=O)N1CCN(c2ccc(C(C)=O)cc2)CC1	-6%	u	u	-14%	6.3µM*	u
c1ccc(-c2nc(-n3ccnc3)nc(-n3ccnc3)n2)cc1	x	-15%	u	x	u	u
